Laboratory results: the supplement of paper PMC9023506
Counter-ions that a name gives are not always drawn.

Tested on: Danio rerio larvae (5 dpf)
Assay: excitability to 1-s acoustic pulses, difference vs DMSO (percentage points (treated minus DMSO)); higher = more of the behaviour than the DMSO vehicle control
Details: 10 µM; exposure time: 3 h pre-incubation + 3 h imaging
Experimental: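 5-dpf wild-type zebrafish larvae were imaged in 96-well plates. They were treated with 190 Tocris FDA-approved drugs at 10 µM (1 µl/ml DMSO) for 3 h before and 3 h during imaging at 28.5 °C, 48 larvae per drug. Automated image analysis gave % time moving and optomotor responses. Values are drug group mean minus DMSO vehicle mean (n=844), in percentage points, for 10 behaviours.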

SMILES	excitability to 1-s acoustic pulses
O=C(O)c1cc(/N=N/c2ccc(S(=O)(=O)Nc3ccccn3)cc2)ccc1O [Sulfasalazine]	-0.736
COC(=O)C1=C(C)NC(C)=C(C(=O)OC(C)C)C1c1cccc2nonc12 (stereo not given) [Isradipine]	19.8
COc1ccc(-c2ccc3cc(C(=O)O)ccc3c2)cc1C12CC3CC(CC(C3)C1)C2 [Adapalene]	-0.119
Brc1c(NC2=NCCN2)ccc2nccnc12	7.01
CC[C@H]1OC(=O)[C@H](C)[C@@H](O[C@H]2C[C@@](C)(OC)[C@@H](O)[C@H](C)O2)[C@H](C)[C@@H](O[C@@H]2O[C@H](C)C[C@H](N(C)C)[C@H]2O)[C@](C)(O)C[C@@H](C)CN(C)[C@H](C)[C@@H](O)[C@]1(C)O [Azithromycin]	13
CC(C)OC(=O)C(C)(C)Oc1ccc(C(=O)c2ccc(Cl)cc2)cc1 [Fenofibrate]	4.84
COc1cc2nc(N3CCN(C(=O)C4COc5ccccc5O4)CC3)nc(N)c2cc1OC (stereo not given) [Doxazosin mesylate]	20.8
COc1ccc(Cl)cc1C(=O)NCCc1ccc(S(=O)(=O)NC(=O)NC2CCCCC2)cc1 [Glibenclamide]	-0.0554
CCOC(=O)[C@H](CCc1ccccc1)N[C@@H](C)C(=O)N1[C@H](C(=O)O)C[C@@H]2CCC[C@@H]21 [Ramipril]	4.17
Cc1ccc(NC(=O)c2ccc(CN3CCN(C)CC3)cc2)cc1Nc1nccc(-c2cccnc2)n1 [Imatinib mesylate]	12.7
Nc1ccn([C@@H]2O[C@H](CO)[C@@H](O)C2(F)F)c(=O)n1 [Gemcitabine hydrochloride]	-1.2
O=C(O[C@@H]1C[C@@H]2C[C@H]3C[C@H](C1)N2CC3=O)c1c[nH]c2ccccc12 [Dolasetron mesylate]	9.61
Cn1nnc2c(C(N)=O)ncn2c1=O [Temozolomide]	-2.39
CN1CC2c3ccccc3Oc3ccc(Cl)cc3C2C1 (stereo not given) [Asenapine maleate]	15
CC(C)c1ccc2oc3nc(N)c(C(=O)O)cc3c(=O)c2c1 [Amlexanox]	6.32
Nc1nc(F)nc2c1ncn2[C@@H]1O[C@H](CO)[C@@H](O)[C@@H]1O [Fludarabine]	3.42
Cc1cccc(C)c1OCC(C)N (stereo not given) [Mexiletine hydrochloride]	1.36
CCCN(CCc1cccs1)[C@H]1CCc2c(O)cccc2C1 [Rotigotine hydrochloride]	31.3
CN[C@H]1CC[C@@H](c2ccc(Cl)c(Cl)c2)c2ccccc21 [Sertraline hydrochloride]	8.5
CCCCC(=O)N(Cc1ccc(-c2ccccc2-c2nnn[nH]2)cc1)[C@H](C(=O)O)C(C)C [Valsartan]	-1.54

SMILES	excitability to 1-s acoustic pulses
C/C(O)=C(\C#N)C(=O)Nc1ccc(C(F)(F)F)cc1 [Teriflunomide]	10.6
CCOc1nc2cccc(C(=O)O)c2n1Cc1ccc(-c2ccccc2-c2nnn[nH]2)cc1 [Candesartan]	-3.51
Cc1ccsc1C(=CCCN1CCC[C@@H](C(=O)O)C1)c1sccc1C [Tiagabine hydrochloride]	-9.16
CC(c1cc2ccccc2s1)N(O)C(N)=O (stereo not given) [Zileuton]	4.34
C=CC(=O)N1CCC[C@@H](n2nc(-c3ccc(Oc4ccccc4)cc3)c3c(N)ncnc32)C1 [Ibrutinib]	-2.71
CC#C[C@]1(O)CC[C@H]2[C@@H]3CCC4=CC(=O)CCC4=C3[C@@H](c3ccc(N(C)C)cc3)C[C@@]21C [Mifepristone]	5.32
CN1CCC[C@@H]1Cc1c[nH]c2ccc(CCS(=O)(=O)c3ccccc3)cc12 [Eletriptan hydrobromide]	3.9
CCc1ccc(CCOc2ccc(CC3SC(=O)NC3=O)cc2)nc1 (stereo not given) [Pioglitazone hydrochloride]	6.94
CC(=O)Oc1ccccc1C(=O)O [Aspirin]	10.2
Clc1ccc2nsnc2c1NC1=NCCN1 [Tizanidine hydrochloride]	3.69
CCc1nc(N)nc(N)c1-c1ccc(Cl)cc1 [Pyrimethamine]	6.41
CC(=O)NC[C@H]1CN(c2ccc(N3CCOCC3)c(F)c2)C(=O)O1 [Linezolid]	7.52
N#Cc1ccc(C(c2ccc(C#N)cc2)n2cncn2)cc1 [Letrozole]	-0.518
C[C@@H]1C[C@H]2[C@@H]3CCC4=CC(=O)C=C[C@]4(C)[C@@]3(F)[C@@H](O)C[C@]2(C)[C@@]1(O)C(=O)CO [Dexamethasone]	-5.75
CC1=Nc2ccc(Cl)cc2S(=O)(=O)N1 [Diazoxide]	0.689
Cc1ccc(N(CC2=NCCN2)c2cccc(O)c2)cc1 [Phentolamine Mesylate]	15.7
CC(=O)O[C@H]1C(=O)[C@@]2(C)[C@H]([C@H](OC(=O)c3ccccc3)[C@]3(O)C[C@H](OC(=O)[C@H](O)[C@@H](NC(=O)c4ccccc4)c4ccccc4)C(C)=C1C3(C)C)[C@]1(OC(C)=O)CO[C@@H]1C[C@@H]2O [Taxol]	-0.779
N#Cc1ccc2[nH]cc(CCCCN3CCN(c4ccc5oc(C(N)=O)cc5c4)CC3)c2c1 [Vilazodone hydrochloride]	16.8
Cc1cccc(CN2CCN(C(c3ccccc3)c3ccc(Cl)cc3)CC2)c1 (stereo not given) [Meclizine dihydrochloride]	9.5
CO[C@H]1/C=C/O[C@@]2(C)Oc3c(C)c(O)c4c(O)c(c5c(nc6cc(C)ccn65)c4c3C2=O)NC(=O)/C(C)=C\C=C\[C@H](C)[C@H](O)[C@@H](C)[C@@H](O)[C@@H](C)[C@H](OC(C)=O)[C@@H]1C [Rifaximin]	4.07
